Hit rate of the full screen: of about 2,300 compounds, about 1,100 (48%) were called active. The rule behind the calls is not given here. The set was probably picked from earlier hits. The list shows a part of the results. Where a call stands in place of a potency, no number is given. Potency and affinity values are given separately.
Assay: S. typhi counter-screen signal inhibition – fluorescence, 4 h, counter-screen for PhoP regulon inhibitor project, dose response (AID 2384)
Settings: S. typhi GFP reporter counter-screen; series mostly up to 150 µM
For `CC(=O)c1sc2nc(=O)c(C)nn2c1C`, the inhibition was “inactive”.
In the case of `CCOC(=O)C(CC)Sc1ccc2nnc(-c3cccnc3)n2n1` (stereo unspecified), the inhibition was “inactive”.
In the case of `COC(=O)c1cc2oc(C)cc2n1CC(=O)Nc1ccc(C)c(C)c1`, the inhibition was “inactive”.
In the case of `CCCNC(=O)C1CCN(c2ccc(S(=O)(=O)N3CCOCC3)cc2Cl)CC1`, the inhibition was “inactive”.
With `CCn1c(-c2cccc(Br)c2)n[nH]c1=S` the inhibition was “inactive”.
In the case of `Cc1onc(-c2ccccc2Cl)c1C(=O)NNC(=O)C1CCN(Cc2ccccc2)CC1`, the inhibition was “inactive”.
With `COC(=O)CNC(=O)c1ccc(=O)oc1` the inhibition was “inactive”.
In the case of `COc1ccc(Cl)cc1N(C)C(=O)CCNC(=O)Cn1cnc2ccccc2c1=O`, the inhibition was “inactive”.
In the case of `O=C(NCC1CC1)Nc1cccs1`, the inhibition was “inactive”.
With `Oc1ccc(-c2nc3ncccn3c2Nc2ccc3c(c2)OCCO3)cc1` the inhibition was “inactive”.
With `COc1ccccc1NC(=O)CN1CCN(c2ccccc2)CC1` the inhibition was “inactive”.
With `COc1ccccc1NC(=O)Cn1cnc2c(nnn2-c2ccc(C)cc2)c1=O` the inhibition was “inactive”.
With `COc1ccc2nc(NC(=O)Nc3ccccc3)sc2c1` the inhibition was “inactive”.
With `CCN(CC)CCN(C(=O)c1cccc([N+](=O)[O-])c1)c1nc2ccc(OC)cc2s1` the inhibition was “inactive”.
With `O=C(N/N=C/c1ccc(-c2ccc(Br)cc2)o1)c1ccc2c(c1)OCO2` the inhibition was “inactive”.
In the case of `Cc1nc(C)c(-c2ccc(SCc3ccccc3C)nn2)s1`, the inhibition was “inactive”.
With `CCCC(=NCc1ccccc1)C1=C(O)C(C(=O)OC)C(C)(C)CC1=O` (stereo unspecified) the inhibition was “inactive”.
In the case of `Cc1noc(C)c1CCC(=O)N1CCCC(CCC(=O)NCc2ccc(F)c(F)c2)C1` (stereo unspecified), the inhibition was “inactive”.
In the case of `CC(C)CNC(CC(=O)O)c1ccccc1` (stereo unspecified), the inhibition was “inactive”.
With `CCc1c(C)n([O-])c2c([n+]1=O)CCCCC2` the inhibition was “inactive”.
For `COCc1cc(=O)n2[nH]c(C)nc2n1`, the inhibition was “inactive”.
In the case of `O=C(CC1(O)C(=O)Nc2ccc(Br)cc21)c1ccc2c(c1)OCO2` (stereo unspecified), the inhibition was “inactive”.
In the case of `O=C(CN1C2=NCCN2c2ccccc21)c1ccco1`, the inhibition was “inactive”.
For `COc1ccc(NS(=O)(=O)c2cc(NC(=O)c3ccc(C)s3)ccc2N2CCOCC2)cc1`, the inhibition was “inactive”.
For `CCOc1ccc(-c2c[n+]3c(n2-c2ccccc2)CCCCC3)cc1`, the inhibition was “inactive”.
For `COc1ccc(C2C(C#N)=C(N)Oc3n[nH]c(C)c32)cc1CSc1ccccn1` (stereo unspecified), the inhibition was “inactive”.
With `CCCCc1cc(=O)oc2cc(C)c(CN3CCCC3)c(O)c12` the inhibition was “inactive”.
In the case of `CC(C)c1ccc2oc(=O)cc(CN3CCN(c4ccc(F)cc4)CC3)c2c1`, the inhibition was “inactive”.
With `CCN(CC)CCOC(=O)c1ccc(N/C=C(/C#N)c2nc(-c3ccc(OC)c(OC)c3)cs2)cc1` the inhibition was “inactive”.
In the case of `O=C(CSC1=NCCS1)Nc1nc2c(s1)CCCC2`, the inhibition was “inactive”.
For `O=C(CSc1cccc2cccnc12)Nc1ccc(S(=O)(=O)N2CCOCC2)cc1`, the inhibition was “inactive”.
With `CC(=O)Nc1cc(-c2ccc(Cl)cc2)[nH]n1` the inhibition was “inactive”.
For `CC(=O)c1c(C)nc(-c2cccc([N+](=O)[O-])c2)n1O`, the inhibition was “inactive”.
With `Cc1ccc(C(=O)NCC(=O)NCCc2ccc(S(N)(=O)=O)cc2)s1` the inhibition was “inactive”.
With `N#Cc1nc(COc2ccc(Br)cc2)oc1NCCCn1ccnc1` the inhibition was “inactive”.
With `O=C1CCCN1c1ccc(CNS(=O)(=O)c2ccc(F)cc2)cc1` the inhibition was “inactive”.
In the case of `COc1ccccc1C(=O)Nc1nnc(-c2ccc(Cl)cc2)o1`, the inhibition was “inactive”.
In the case of `COc1cccc(-c2nc(CS(=O)CC(=O)NCCCOC(C)C)c(C)o2)c1` (stereo unspecified), the inhibition was “inactive”.
In the case of `COc1ccc(S(=O)(=O)NCCSCc2ccco2)cc1Cl`, the inhibition was “inactive”.
In the case of `Cn1c(N/N=C/c2c[nH]c3ccccc23)nc2ccccc21`, the inhibition was “inactive”.
With `O=C(N/N=C\c1c[nH]c2ccccc12)c1ccc(O)cc1` the inhibition was “inactive”.
For `COc1cc(C(=O)N/N=C/c2coc3ccccc3c2=O)cc(OC)c1OC`, the inhibition was “inactive”.
For `O=C1CC(=O)CC(c2ccco2)C1`, the inhibition was “inactive”.
For `FC(F)Oc1ccc(NC(=S)NCc2nc3ccccc3[nH]2)cc1`, the inhibition was “inactive”.
With `Cc1nn(-c2ccccc2)c(C)c1/C=N/n1c(-c2ccc(C(C)(C)C)cc2)n[nH]c1=S` the inhibition was “inactive”.
For `O=C1CCCN1CCC1CCN(C2CC(=O)N(c3ccc(Cl)cc3)C2=O)CC1` (stereo unspecified), the inhibition was “inactive”.
With `COc1ccc(-c2cc(=NCC(=O)O)c3ccccc3o2)cc1` the inhibition was “inactive”.
With `COc1ccc(C(=O)Oc2ccc(/C=N/O)cc2)cc1` the inhibition was “inactive”.
For `CCCC1=C(C(=O)OCC)C(c2ccc(O)cc2)n2ncnc2N1` (stereo unspecified), the inhibition was “inactive”.
For `Cc1cc2ccccc2c(=O)n1CC(=O)NCCC1=CCCCC1`, the inhibition was “inactive”.
In the case of `Cc1ccccc1C(=O)c1cccn1CC(=O)NCCC1=CCCCC1`, the inhibition was “inactive”.
With `Cc1nc(C)c(-c2ccc(SCc3ccccc3F)nn2)s1` the inhibition was “inactive”.
In the case of `O=C(O)c1cn(-c2ccc(F)cc2)c2cc(Cl)c(F)cc2c1=O`, the inhibition was “inactive”.
With `COC(=O)C(O)(c1c(C)[nH]n(-c2ccccc2)c1=O)C(F)(F)F` (stereo unspecified) the inhibition was “inactive”.
For `CN(C)C(=O)COC(=O)/C=C/c1ccccc1[N+](=O)[O-]`, the inhibition was “inactive”.
For `Cc1nc2scc(C)n2c(=O)c1S(=O)(=O)N1CCN(c2cccc(C(F)(F)F)c2)CC1`, the inhibition was “inactive”.
In the case of `CCCC(c1nnnn1Cc1ccc(OC)cc1)N1CCN(c2ccccc2OC)CC1` (stereo unspecified), the inhibition was “inactive”.
With `COc1ccccc1Oc1coc2c(CN3CCN(C)CC3)c(O)ccc2c1=O` the inhibition was “inactive”.
With `O=c1cc(-c2ccccc2)nc(N2CCN(Cc3ccccc3)CC2)[nH]1` the inhibition was “inactive”.
In the case of `CCCCCN1C(=O)/C(=C/c2c(N3CCc4ccccc4C3)nc3ccccn3c2=O)SC1=S`, the inhibition was “inactive”.
With `Cc1ccc(-n2ncc3c(=O)[nH]cnc32)c(C)c1` the inhibition was “inactive”.
In the case of `CCCCN(CCCC)CCNC(=O)CSCc1ccc(C)cc1`, the inhibition was “inactive”.
For `COc1ccc(N2C(=O)CC(N3CC=C(c4ccccc4)CC3)C2=O)cc1` (stereo unspecified), the inhibition was “inactive”.
With `Brc1ccc2c(c1)CN1CCCC1=N2` the inhibition was “inactive”.
In the case of `CC(C)[C@@H](C(=O)NC1CCCC1)N1C(=O)N2CCc3c([nH]c4ccccc34)[C@@]2(C)C1=O`, the inhibition was “inactive”.
With `O=C(N/N=C/c1ccc(F)c(F)c1)c1cc2c(s1)-c1ccccc1CC2` the inhibition was “inactive”.
In the case of `COc1cccc(CNC23CC4CC(CC(C4)C2)C3)c1OCc1ccccc1`, the inhibition was “inactive”.
With `COc1cc(CNc2ccc(N3CCN(C(C)=O)CC3)cc2)ccc1OCc1ccccc1` the inhibition was “inactive”.
For `COc1ccc(Cl)cc1NC(=O)c1cc(-c2ccccc2)on1`, the inhibition was “inactive”.
In the case of `O=c1c2ccccc2nc(-c2ccoc2)n1CCc1ccccc1`, the inhibition was “inactive”.
With `CCc1nc(SCC(=O)NCCc2ccccc2)c2c(=O)n(C)c(=O)n(C)c2n1` the inhibition was “inactive”.
